Assay [1] relates to Plasmodium falciparum Sir2 (PF13_0152, Sir2A). Kind of assay: Plasmodium falciparum Sir2A binding compounds – biochemical, small-molecule microarray, 635 nm fluorescence, primary screen (AID 1098).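 Also: score merges spot fluorescence intensity with its signal-to-noise ratio.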 As to conditions: fluorescence 635 nm, higher = more signal.
Assay [2] can be described thus: probe aDKK1 binding to arrayed compounds – biochemical, biotinylated probe, 635/667 nm fluorescence, primary screen (AID 1099).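 Also: score merges 667nm spot fluorescence with signal to noise across triplicate slides.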 As to conditions: small-molecule microarray, higher = more signal.
Assay [3] is described as follows: probe aCHRDL2 binding to arrayed compounds – biochemical, biotinylated probe, 635/667 nm fluorescence, primary screen (AID 1100). As to conditions: small-molecule microarray, higher = more signal.
Assay [4] is described as follows: change in splice reporter luminescence, either direction, cell-based, HEK293, spliceosome inhibition project, primary screen (AID 1101).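 Also: HEK293 cells carrying a splicing-competent luciferase reporter gene; test concentration not given here.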 As to conditions: HEK293 splicing luciferase reporter, 24 h, higher = more signal, called active from +8 up or from −8 down.
For assay [5], the target named is Fibroblast growth factor 10 (Homo sapiens) (UniProt O15520). The experiment in a line: compounds binding fibroblast growth factor 10 – biochemical, small-molecule microarray, 635 nm fluorescence, primary screen (AID 1102). As to conditions: FGF10 binding, fluorescence 635 nm, higher = more signal.
Assay [6] deals with glycogen synthase kinase-3 (GSK3A per assay name; protocol says GSK3B). Kind of assay: compounds binding glycogen synthase kinase-3 – biochemical, small-molecule microarray, 635 nm fluorescence, GSK3A, primary screen (AID 1103). Also: the record names both GSK3A and GSK3B. As to conditions: fluorescence 635 nm, higher = more signal.
In assay [7] the target is Epidermal growth factor receptor (Homo sapiens) (UniProt P00533). Kind of assay: compounds binding epidermal growth factor receptor – biochemical, small-molecule microarray, 635 nm fluorescence, primary screen (AID 1104).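 Also: score merges 667 nm emission intensity with spot signal to noise over triplicate slides.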 As to conditions: EGFR binding, higher = more signal.
For assay [8], the target named is Follistatin-related protein 3 (Homo sapiens) (UniProt O95633). Kind of assay: compounds binding follistatin-related protein 3 – biochemical, small-molecule microarray, 635 nm fluorescence, primary screen (AID 1105).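 Also: score merges emission near 667 nm and signal to noise per printed spot across three slides.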 As to conditions: FSTL3 binding, higher = more signal.
Assay [9] has as its target Dickkopf-related protein 1 (Homo sapiens) (UniProt O94907). The experiment in a line: small molecules binding DKK1 protein – biochemical, small-molecule microarray, 635 nm fluorescence scan, primary screen (AID 1106).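 Also: score merges emission near 667 nm with signal to noise over three replicate slides.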 As to conditions: higher = more signal.
The test system of assay [10] is Inhibin beta A chain (activin A). Kind of assay: small molecules binding activin A – biochemical, small-molecule microarray, 635 nm fluorescence scan, primary screen (AID 1107).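 Also: mouse activin A protein probed at 4.33 µg/mL on printed slides; score merges bound-protein fluorescence near 667 nm with spot signal-to-noise.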 As to conditions: INHBA, higher = more signal.
For assay [11], the system named is Human papillomavirus type 1a protein E7 (residues 44-93). Kind of assay: small molecules binding HPV E7 44-93 – biochemical, small-molecule microarray, residues 44-93, 635 nm fluorescence, primary screen (AID 1108).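 Also: E7 fragment applied at 1 µg/mL in TBST for 1 h at 4 C; score combines spot fluorescence with its signal to noise ratio.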 As to conditions: fluorescence 635 nm, higher = more signal.
Assay [12] can be described thus: hepatitis C replication reporter changes, two-sided – Huh7 cells, luciferase reporter, HCV replication inhibitor project, primary screen (AID 1109).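 Also: huh7 hepatoma cells harbouring a luciferase neomycin HCV replicon reporter; luciferase luminescence as measure of HCV replicon replication; test concentration not given here.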 As to conditions: Huh7 HCV replicon luciferase reporter, 48 h; higher = more signal.
Assay [13] has as its target Left-right determination factor 2 (Homo sapiens) (UniProt O00292). The experiment in a line: small molecules binding LEFTY2 protein – biochemical, small-molecule microarray, 635 nm fluorescence scan, primary screen (AID 1110). As to conditions: higher = more signal.
For assay [14], the target named is Calmodulin-1 (Homo sapiens) (UniProt P0DP23). The experiment in a line: small molecules binding calmodulin-1 with EGTA – biochemical, small-molecule microarray, Cy5-labelled CALM1, profiling panel (AID 1111).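 Also: labelled calmodulin applied in Tris saline Tween buffer holding calcium plus EGTA and DTT.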 As to conditions: Cy5-CALM1 binding fluorescence, higher = more signal.
For assay [15] the target is unchanged. Kind of assay: small molecules binding Ca-loaded calmodulin-1 – biochemical, small-molecule microarray, Cy5-labelled CALM1, plus calcium, artefact control for SMM control-protein annotation, profiling panel (AID 1112).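 Also: score merges spot fluorescence with signal to noise from triplicate slides.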 As to conditions: Cy5-CALM1 binding fluorescence, higher = more signal.
A short description of assay [16]: probe aWnt5a binding to arrayed compounds – biochemical, biotinylated probe, 635/667 nm fluorescence, primary screen (AID 1113).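 Also: score merges 667 nm fluorescence intensity with signal-to-noise per printed feature.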 As to conditions: small-molecule microarray, higher = more signal.
Assay [17] is described as follows: probe aShh binding to arrayed compounds – biochemical, biotinylated probe, 635/667 nm fluorescence, primary screen (AID 1114).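 Also: probe is biotin-labelled aShh protein from a stem cell growth factor screen; measures binding of labelled protein to compounds printed on the slide; score merges feature fluorescence at 667 nm with signal-to-noise.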 As to conditions: small-molecule microarray, higher = more signal.
Assay [18] is described as follows: probe aNog binding to arrayed compounds – biochemical, biotinylated probe, 635/667 nm fluorescence, primary screen (AID 1115).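 Also: probe is biotinylated aNog protein used at 0.15 µg/mL for 1 h at 4 C; z-score combines 667 nm fluorescence of each spot with its signal to noise.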 As to conditions: small-molecule microarray, higher = more signal.
In assay [19] the target is Torsin-1A-interacting protein 1 (Homo sapiens) (UniProt Q5JTV8). The experiment in a line: compound microarray binding of lysate hLAP1 – cell lysate, small-molecule microarray, COS7 lysate, 635/667 nm fluorescence, primary screen (AID 1116). As to conditions: 635 nm fluorescence, higher = more signal.
Assay [20] concerns the target Alpha-bungarotoxin (Bungarus multicinctus) (UniProt P60615). The experiment in a line: compounds binding labelled alpha-BTX control protein – biochemical, small-molecule microarray, Alexa647 label, 635/667 nm fluorescence, artefact control for SMM control protein annotation, profiling panel (AID 1117). As to conditions: alpha-BTX-A647 binding fluorescence, higher = more signal.

Active and inactive are the calls of the source.

Sequence of Follistatin-related protein 3 (Homo sapiens) (O95633 whole entry, looked up): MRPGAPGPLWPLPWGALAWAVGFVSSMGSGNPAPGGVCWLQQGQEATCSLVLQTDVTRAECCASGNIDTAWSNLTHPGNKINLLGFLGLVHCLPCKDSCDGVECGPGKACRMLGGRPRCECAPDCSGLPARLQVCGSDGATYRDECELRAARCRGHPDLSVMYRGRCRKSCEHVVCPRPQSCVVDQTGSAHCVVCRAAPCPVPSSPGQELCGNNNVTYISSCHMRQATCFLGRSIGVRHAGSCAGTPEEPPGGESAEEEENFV
Sequence of Epidermal growth factor receptor (Homo sapiens) (P00533 whole entry, looked up): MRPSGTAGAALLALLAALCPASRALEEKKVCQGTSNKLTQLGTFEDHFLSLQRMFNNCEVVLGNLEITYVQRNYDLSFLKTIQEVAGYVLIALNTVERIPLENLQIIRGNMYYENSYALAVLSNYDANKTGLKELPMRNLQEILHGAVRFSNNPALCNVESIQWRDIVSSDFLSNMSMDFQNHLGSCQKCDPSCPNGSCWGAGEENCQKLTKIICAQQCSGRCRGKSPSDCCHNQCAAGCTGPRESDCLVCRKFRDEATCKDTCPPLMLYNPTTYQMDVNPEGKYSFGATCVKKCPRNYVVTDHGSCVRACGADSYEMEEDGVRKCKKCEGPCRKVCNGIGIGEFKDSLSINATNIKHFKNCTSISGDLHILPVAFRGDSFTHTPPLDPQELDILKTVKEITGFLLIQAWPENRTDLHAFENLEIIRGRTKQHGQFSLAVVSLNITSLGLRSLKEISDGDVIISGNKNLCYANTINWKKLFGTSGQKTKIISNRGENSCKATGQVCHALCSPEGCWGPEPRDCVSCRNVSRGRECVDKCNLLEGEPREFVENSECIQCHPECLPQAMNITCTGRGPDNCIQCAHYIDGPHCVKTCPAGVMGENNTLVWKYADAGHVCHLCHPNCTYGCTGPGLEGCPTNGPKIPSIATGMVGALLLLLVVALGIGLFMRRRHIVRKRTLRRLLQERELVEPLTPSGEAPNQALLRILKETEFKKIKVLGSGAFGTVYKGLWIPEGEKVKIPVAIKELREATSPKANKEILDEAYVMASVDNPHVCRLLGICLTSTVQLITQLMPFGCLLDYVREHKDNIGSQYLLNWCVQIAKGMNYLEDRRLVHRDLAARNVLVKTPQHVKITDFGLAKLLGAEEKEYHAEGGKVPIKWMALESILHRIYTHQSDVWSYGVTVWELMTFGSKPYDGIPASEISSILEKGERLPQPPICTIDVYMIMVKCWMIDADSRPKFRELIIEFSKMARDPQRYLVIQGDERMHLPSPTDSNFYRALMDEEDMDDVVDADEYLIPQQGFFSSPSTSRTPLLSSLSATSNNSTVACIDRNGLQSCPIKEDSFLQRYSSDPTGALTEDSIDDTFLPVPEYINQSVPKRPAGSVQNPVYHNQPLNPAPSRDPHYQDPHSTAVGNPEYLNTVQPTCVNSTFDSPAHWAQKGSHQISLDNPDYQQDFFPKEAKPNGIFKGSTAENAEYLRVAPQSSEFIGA
Sequence of Left-right determination factor 2 (Homo sapiens) (O00292 whole entry, looked up): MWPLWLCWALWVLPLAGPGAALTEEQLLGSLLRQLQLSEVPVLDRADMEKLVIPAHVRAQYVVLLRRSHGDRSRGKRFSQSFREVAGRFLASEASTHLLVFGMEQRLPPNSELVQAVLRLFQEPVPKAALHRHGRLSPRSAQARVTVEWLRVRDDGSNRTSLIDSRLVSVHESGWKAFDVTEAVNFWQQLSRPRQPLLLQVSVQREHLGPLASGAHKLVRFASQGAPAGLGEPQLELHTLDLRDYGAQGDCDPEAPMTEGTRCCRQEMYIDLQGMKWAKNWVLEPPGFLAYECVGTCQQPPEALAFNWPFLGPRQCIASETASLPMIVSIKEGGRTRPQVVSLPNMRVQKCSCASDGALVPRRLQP
Sequence of Fibroblast growth factor 10 (Homo sapiens) (O15520 whole entry, looked up): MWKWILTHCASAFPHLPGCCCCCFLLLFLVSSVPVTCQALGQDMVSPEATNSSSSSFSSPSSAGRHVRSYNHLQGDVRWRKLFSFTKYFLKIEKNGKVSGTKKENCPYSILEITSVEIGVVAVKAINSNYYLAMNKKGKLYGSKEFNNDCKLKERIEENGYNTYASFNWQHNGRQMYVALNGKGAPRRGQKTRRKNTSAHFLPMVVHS
Sequence of Dickkopf-related protein 1 (Homo sapiens) (O94907 whole entry, looked up): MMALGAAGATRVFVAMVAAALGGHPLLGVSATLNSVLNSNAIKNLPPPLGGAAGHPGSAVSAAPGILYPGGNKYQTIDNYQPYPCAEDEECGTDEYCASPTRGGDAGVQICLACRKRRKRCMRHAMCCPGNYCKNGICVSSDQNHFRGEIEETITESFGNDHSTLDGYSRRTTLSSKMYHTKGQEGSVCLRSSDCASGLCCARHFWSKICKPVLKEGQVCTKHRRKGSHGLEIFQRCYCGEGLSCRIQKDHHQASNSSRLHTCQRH
Sequence of Torsin-1A-interacting protein 1 (Homo sapiens) (Q5JTV8 whole entry, looked up): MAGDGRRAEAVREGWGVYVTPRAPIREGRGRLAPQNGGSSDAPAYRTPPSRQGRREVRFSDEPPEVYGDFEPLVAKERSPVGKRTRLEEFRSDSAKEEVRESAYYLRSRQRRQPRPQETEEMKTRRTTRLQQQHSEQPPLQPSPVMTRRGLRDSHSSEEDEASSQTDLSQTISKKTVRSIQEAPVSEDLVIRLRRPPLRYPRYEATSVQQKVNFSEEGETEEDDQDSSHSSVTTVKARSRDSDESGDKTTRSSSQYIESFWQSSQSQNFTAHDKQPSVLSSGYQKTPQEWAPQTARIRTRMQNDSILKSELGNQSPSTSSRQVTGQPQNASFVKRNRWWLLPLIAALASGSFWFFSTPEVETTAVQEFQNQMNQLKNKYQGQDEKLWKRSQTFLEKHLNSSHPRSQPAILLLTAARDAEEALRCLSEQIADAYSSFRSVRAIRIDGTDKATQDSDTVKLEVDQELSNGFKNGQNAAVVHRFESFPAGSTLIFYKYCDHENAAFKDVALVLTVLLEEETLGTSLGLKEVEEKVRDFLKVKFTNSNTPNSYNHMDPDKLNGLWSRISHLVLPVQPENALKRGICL
Sequence of Alpha-bungarotoxin (Bungarus multicinctus) (P60615 whole entry, looked up): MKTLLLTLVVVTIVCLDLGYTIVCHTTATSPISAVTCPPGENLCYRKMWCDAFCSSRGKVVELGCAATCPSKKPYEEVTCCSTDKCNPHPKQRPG

As to `COc1ccc([Si](C)(C)[C@H]2[C@H](CCO)O[C@@]3(C(=O)N(Cc4cccc(NC(=O)[C@H](C)O)c4)c4ccccc43)[C@@H]2C)cc1`, the composite z-score in assay [1] is 1.01; in assay [2], -0.146; in assay [3], -0.026; in [5] it was 1.01; in [6] it was 0.738; in assay [7], 0.382. Moreover, the composite z-score in assay [8] was 0.901; in [9] it was 0.507; in [10] it was 0.106; in [11], 1.39; in assay [13], 0.383; in assay [14], 0.922. Further, the composite z-score was -0.14 in assay [15]; -0.101 in assay [16]; 0.0144 in assay [17]; -0.074 in assay [18]; 0.798 in assay [19]; 1.36 in [20]. For the same compound, the z-score was -2.55 (inactive) in assay [4] and -5.13 in assay [12].
Take `O=C(NN=C1C[C@@H](O)[C@@H](O)[C@@H]2[C@@H]3C(=O)N(c4ccc(F)cc4F)C(=O)[C@@H]3CC[C@@H]12)OCc1ccccc1`: the composite z-score in assay [1] was 0.328; in assay [2], -0.269; in assay [3], -0.232; in [5] it was -0.0739; in assay [6] it was -0.0799; in assay [7] it was 0.452. The composite z-score is 0.297 in assay [8]; 0.092 in assay [9]; -0.103 in assay [10]; 0.782 in [11]; 0.312 in assay [13]; -0.0007 in assay [14]. For the same compound, the composite z-score was -0.226 in assay [15]; 0.0354 in assay [16]; -0.0553 in assay [17]; -0.562 in [18]; 0.547 in [19]; 0.736 in [20]. Besides, the z-score was 0.464 (inactive) in [4] and -0.769 in assay [12].
For the compound `CN1C(=O)C2C(C1=O)C1C=C(CCCO)C2C(c2ccc(CN3CCCC3)cc2)N1C` (stereo not given), the composite z-score in assay [1] is -0.583; in assay [2] it was -0.32; in assay [3], -0.268; in [5], -0.684; in assay [6], -0.0315; in assay [7], -0.576. For the same compound, the composite z-score in assay [8] is -0.186; in assay [9], 0.142; in [10], 0.523; in assay [11] it was -0.0161; in assay [13], 0.175; in assay [14], -0.573. In addition, the composite z-score in assay [15] is -0.0923; in assay [16], -0.148; in assay [17], -0.273; in assay [18] it was 0.171; in [19], 0.0993; in assay [20], 0.0035. The z-score in [4] is -0.451 (inactive); in assay [12], -0.259.
`CCCC[C@H]1OB(O)C[C@H]2C1=C(C)C[C@H]1C(=O)N(C)C(=O)[C@H]12`: the composite z-score in [1] was 0.0529; in [2] it was -0.0166; in [3] it was -0.372; in assay [5], 0.944; in assay [6], 0.774; in assay [7] it was 0.259. Further, the composite z-score was 1.27 in assay [8]; 0.558 in [9]; 0.131 in assay [10]; 0.736 in assay [11]; 0.654 in [13]; -0.0405 in assay [14]. Also, the composite z-score was 0.06 in [15]; -0.0462 in assay [16]; -0.243 in assay [17]; 0.322 in assay [18]; -0.368 in [19]; 0.27 in assay [20]. Moreover, the z-score is 0.238 (inactive) in assay [4] and -0.686 in assay [12].
On to `CCOC(=O)[C@H](Cc1ccccc1)NC(=O)CCC1CC(OC(=O)NCc2ccc3c(c2)OCO3)CC2(CCCC(COC(=O)NCc3ccccc3)O2)O1` (stereo not given in full), for which the composite z-score in [1] was 0.403; in [2] it was -0.125; in assay [3], -0.468; in assay [5], 1.02; in assay [6], 0.78; in assay [7], 0.361. Further, the composite z-score in assay [8] was 1.02; in assay [9], 0.606; in [10], -0.303; in assay [11], 1.33; in [13], 0.619; in assay [14] it was 0.351. Besides, the composite z-score in assay [15] is -0.298; in [16] it was -0.128; in assay [17] it was -0.0793; in assay [18], 0.041; in assay [19], 0.183; in [20], 0.463. Besides, the z-score in assay [4] was -1.03 (inactive); in [12] it was -1.08.

The record behind these values is PubChem BioAssay.
